Data on nine molecules can be found in PubChem BioAssay (NCI).

Some test systems named below: HCT-15 colon; HT29 colon; SNB-75 CNS; SNB-19 CNS; U251 CNS; PC-3 prostate; SK-MEL-5 melanoma; UACC-62 melanoma; LOX IMVI melanoma; SK-MEL-28 melanoma; SK-MEL-2 melanoma; EKVX NSCLC; SN12C renal; ACHN renal; CAKI-1 renal; A498 renal; CCRF-CEM leukemia; MOLT-4 leukemia; UO-31 renal; TK-10 renal.
What all share (test): NCI-60 one-dose screen, 48 h (100 = growth as untreated, 0 = no growth, -100 = all killed)
Common to all, as to conditions: 10 µM

This is part of a sample that, as a whole, favours compounds with a hit. Of some 83,000 tested, about 20% had one in any assay.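 How to read the values: 0–100, growth inhibition (40 = 60% inhibited); 0, no net growth; -100 to 0, cell death (-40 = 40% of starting cells died; -100 = all dead).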 Values without a mark were called inactive. Active and inactive are the calls of the source. How the source made its calls: active means growth percent below 10; inactive means the rest.

Regarding `O=C(COc1ccc(Cl)cc1Cl)Oc1coc(CSc2nc3ccccc3s2)cc1=O`, the growth in the assay with HCT-15 colon is 103%; in the assay with HT29 colon, 114%; with SNB-75 CNS, 112%; in the assay on SNB-19 CNS, 103%; in the assay with U251 CNS, 97.3%; with PC-3 prostate it was 106%. Besides, the growth in the assay on SK-MEL-5 melanoma was -78% (active); with UACC-62 melanoma it was 70.5%; in the assay on LOX IMVI melanoma, 90.5%; in the assay with SK-MEL-28 melanoma, 131%; with SK-MEL-2 melanoma, 94.5%; in the assay on EKVX NSCLC it was 106%. The growth is 92.3% with SN12C renal; 101% with ACHN renal; 101% with CAKI-1 renal; -21.3% (active) with A498 renal; 88.7% in the assay on CCRF-CEM leukemia; 86.4% in the assay with MOLT-4 leukemia.
As to `Cc1ccc(C)c(S(=O)(=O)NC2c3ccccc3Oc3ccccc32)c1`, the growth in the assay on HCT-15 colon is 94%; in the assay on HT29 colon, 88.8%; in the assay on SNB-75 CNS it was 91%; with SNB-19 CNS, 102%; in the assay on U251 CNS, 92.1%; in the assay with PC-3 prostate, 89%. In addition, the growth is 101% with SK-MEL-5 melanoma; 95.1% in the assay on UACC-62 melanoma; 94.1% in the assay on LOX IMVI melanoma; 106% in the assay on SK-MEL-28 melanoma; 101% with SK-MEL-2 melanoma; 100% with EKVX NSCLC. Also, the growth is 81.4% in the assay with UO-31 renal; 90.7% in the assay with TK-10 renal; 82.3% in the assay with ACHN renal; 88.7% with CAKI-1 renal; 90.9% with A498 renal; 73.7% with CCRF-CEM leukemia. For the same molecule, the growth in the assay on MOLT-4 leukemia was 89.3%.
As to `CCCCCN(CCCCC)C(C)C(O)c1ccc2cc(Cl)c3ccccc3c2c1` (configuration not stated), the growth is 93.1% in the assay with HCT-15 colon; 55.5% in the assay with HT29 colon; 93.8% with SNB-75 CNS; 104% with SNB-19 CNS; 90% in the assay on U251 CNS; 80.6% with PC-3 prostate. Moreover, the growth in the assay on SK-MEL-5 melanoma is 89.9%; with UACC-62 melanoma, 88.2%; in the assay with LOX IMVI melanoma, 94.3%; in the assay on SK-MEL-28 melanoma it was 108%; with SK-MEL-2 melanoma it was 87%; in the assay with EKVX NSCLC, 102%. Further, the growth in the assay on SN12C renal was 89.6%; in the assay with UO-31 renal, 70.6%; with ACHN renal, 102%; in the assay with CAKI-1 renal it was 87.4%; in the assay with CCRF-CEM leukemia, 92.2%; with MOLT-4 leukemia, 98.6%.
For the molecule `C(=C\c1nc2ccccc2s1)/c1ccc(N2CCOCC2)s1`, the growth with HCT-15 colon was 48.3%; with HT29 colon, 45.1%; in the assay on SNB-75 CNS, 99.6%; in the assay on SNB-19 CNS, 95.2%; in the assay on U251 CNS, 67.6%; in the assay on PC-3 prostate, 53.4%. Moreover, the growth was 61.1% in the assay with SK-MEL-5 melanoma; 30.8% in the assay on UACC-62 melanoma; 56.8% in the assay with LOX IMVI melanoma; 113% in the assay with SK-MEL-28 melanoma; 81.2% in the assay with SK-MEL-2 melanoma; 87.8% in the assay on EKVX NSCLC. In addition, the growth was 93.8% with SN12C renal; 89.6% with TK-10 renal; 63.4% in the assay with ACHN renal; 83.3% with CAKI-1 renal; 86.4% in the assay with A498 renal; 58.2% in the assay with CCRF-CEM leukemia. For the same molecule, the growth in the assay with MOLT-4 leukemia was 51%.
For `Cc1c(C(=O)N[C@H](CO)Cc2ccccc2)[nH]c2ccc(Cl)cc2c1=O`, the growth with HCT-15 colon was 100%; in the assay on HT29 colon, 90.1%; in the assay with SNB-75 CNS it was 99.9%; in the assay with SNB-19 CNS, 106%; in the assay with U251 CNS it was 92.7%; in the assay with PC-3 prostate it was 97.6%. Moreover, the growth in the assay on SK-MEL-5 melanoma was 99%; with UACC-62 melanoma it was 92.9%; in the assay with LOX IMVI melanoma, 97.9%; with SK-MEL-28 melanoma, 114%; in the assay with SK-MEL-2 melanoma, 95.7%; in the assay on EKVX NSCLC, 94.4%. Besides, the growth with UO-31 renal is 98.2%; with TK-10 renal it was 94.5%; with ACHN renal, 101%; in the assay on CAKI-1 renal, 94.8%; in the assay on A498 renal it was 98%; with CCRF-CEM leukemia, 94.8%. The growth in the assay with MOLT-4 leukemia was 92.2%.
Regarding `O=c1oc2c3ccc4cnccc4c3[nH]c2c2ccccc12`, the growth in the assay on HCT-15 colon was 80.9%; in the assay on HT29 colon it was -19.7% (active); with SNB-75 CNS it was 14.1%; in the assay with SNB-19 CNS it was 14.6%; in the assay with U251 CNS, -35% (active); in the assay on PC-3 prostate it was 71.4%. The growth in the assay with SK-MEL-5 melanoma was 28.3%; with UACC-62 melanoma, 73.2%; in the assay with LOX IMVI melanoma, 13.5%; with SK-MEL-28 melanoma, 5.14% (active); with SK-MEL-2 melanoma it was 67.1%; with EKVX NSCLC it was 74.2%. In addition, the growth is 73.8% in the assay with SN12C renal; 63.5% in the assay on ACHN renal; 54.3% with CAKI-1 renal; 55.5% in the assay with A498 renal; -1.54% (active) with CCRF-CEM leukemia; 13.7% in the assay on MOLT-4 leukemia.
On to `N#CN1CC[C@H](C(=O)Nc2ncc(-c3ccncc3)s2)C1`, for which the growth is 2.59% (active) in the assay on HCT-15 colon; -39.9% (active) in the assay on HT29 colon; -37.5% (active) in the assay on SNB-75 CNS; 9.6% (active) in the assay with SNB-19 CNS; 1.7% (active) with U251 CNS; 5.04% (active) with PC-3 prostate. Further, the growth in the assay with SK-MEL-5 melanoma was -17.1% (active); in the assay on UACC-62 melanoma, -26.9% (active); with LOX IMVI melanoma it was 2.09% (active); in the assay on SK-MEL-28 melanoma, 5.92% (active); with SK-MEL-2 melanoma it was -36.1% (active); in the assay with EKVX NSCLC it was 1.46% (active). For the same molecule, the growth is 8.4% (active) in the assay with UO-31 renal; -24.9% (active) with TK-10 renal; 6.59% (active) in the assay on ACHN renal; 10% in the assay with CAKI-1 renal; -49.4% (active) in the assay on A498 renal; 7.15% (active) with CCRF-CEM leukemia. The growth with MOLT-4 leukemia was -20.4% (active).
As for `CCCCCCCCCCSC(=N)N` (tested in a mixture with another compound), the growth is 12% in the assay with HCT-15 colon; 3.13% (active) in the assay on HT29 colon; 91.2% with SNB-75 CNS; 75.8% in the assay on SNB-19 CNS; 31.6% in the assay with U251 CNS; 65.5% in the assay on PC-3 prostate. Further, the growth in the assay on SK-MEL-5 melanoma is 80.5%; with UACC-62 melanoma, 9.19% (active); in the assay on LOX IMVI melanoma, 48.9%; in the assay with SK-MEL-28 melanoma, 72.1%; in the assay on SK-MEL-2 melanoma, 81.2%; with EKVX NSCLC, 74.8%. Also, the growth in the assay with UO-31 renal is 64.4%; in the assay on TK-10 renal it was 90.1%; with ACHN renal, 81.1%; with CAKI-1 renal, 87.9%; in the assay with A498 renal it was 80.1%; with CCRF-CEM leukemia it was 56.2%.
Regarding `CN(C)c1ccc2cc(-c3cc4c(oc3=O)-c3ccccc3OC4O)c(=O)oc2c1` (configuration not stated), the growth was 7.71% (active) in the assay with HCT-15 colon; 18.9% in the assay with HT29 colon; 24% in the assay with SNB-75 CNS; 36.7% with SNB-19 CNS; 30% in the assay with U251 CNS; -5.5% (active) in the assay on PC-3 prostate. The growth with SK-MEL-5 melanoma is -34% (active); in the assay on UACC-62 melanoma it was 33.4%; with LOX IMVI melanoma, -32.4% (active); in the assay with SK-MEL-28 melanoma it was 64.5%; in the assay on SK-MEL-2 melanoma, -38.2% (active); in the assay on EKVX NSCLC, 22.6%. The growth in the assay with SN12C renal was 57.9%; with TK-10 renal, -36.4% (active); with ACHN renal it was 4.78% (active); with CAKI-1 renal, -4.81% (active); with A498 renal, 13.2%; in the assay on CCRF-CEM leukemia, -20.5% (active). For the same molecule, the growth in the assay on MOLT-4 leukemia is -64.7% (active).
